# G9a block: blocks human histone lysine methyltransferase G9a. G9a H3K9 monomethylation, AlphaScreen, 2 h. Potency, µM (top dose mostly 102 µM), actives largely listed as inhibitors. hit rate 8.8% among 350,000; also: nearly all actives have a fitted effect of over 75% in size
# Target sequence (Q96KQ7 913-1193 limits assumed): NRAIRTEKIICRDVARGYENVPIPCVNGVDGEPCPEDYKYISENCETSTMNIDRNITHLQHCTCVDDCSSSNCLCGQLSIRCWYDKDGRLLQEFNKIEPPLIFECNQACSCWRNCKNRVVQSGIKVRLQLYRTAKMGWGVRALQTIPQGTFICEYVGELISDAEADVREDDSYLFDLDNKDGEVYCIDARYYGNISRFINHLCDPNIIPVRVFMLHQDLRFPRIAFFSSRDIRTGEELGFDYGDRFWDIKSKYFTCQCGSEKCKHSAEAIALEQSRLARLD
#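 Step 1: enzyme (final 20 nM) with compound, 15 min RT. Step 2: substrate peptide 500 nM and SAM 20 uM, 2 h RT. Step 3: anti-H3K9me1 antibody and AlphaScreen beads, 10 min, then plate read.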
# HP1b binding inh: HP1-beta chromodomain-methylated histone interaction inhibition; P83916; AlphaScreen HP1-beta / biotin-H3K9me3 peptide binding; Potency, µM (titrated, usually from 114 µM), hits mostly inhibitors; hit rate 0.56% among 390,000; AID 540317; also: nearly all actives have a fitted effect of over 70% in size
# Target sequence (P83916 whole entry, looked up): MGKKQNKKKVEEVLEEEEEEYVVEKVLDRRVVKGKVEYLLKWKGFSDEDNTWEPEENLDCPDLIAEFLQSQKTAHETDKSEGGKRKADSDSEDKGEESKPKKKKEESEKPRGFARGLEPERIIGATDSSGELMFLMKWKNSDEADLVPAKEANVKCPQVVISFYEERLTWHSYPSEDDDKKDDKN
#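 AlphaScreen: HP1-beta (50 nM) preformed 30 min with biotin-H3(1-18)K9me3 peptide (50 nM) in PBS pH 7.4, 0.01% Tween-20. Compound added for 30 min at RT, then streptavidin donor/nickel chelate acceptor beads (10 ug/mL) for 30 min.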
# CtBP-E1A inh: CtBP/E1A binding inhibition. AlphaScreen GST-E1A/His-CtBP binding, 1536-well; active compounds read low. activity change, % (test concentration not listed). hit rate 0.49% among 340,000; in the data active = activity change below about -65%; inconclusive = mostly about -30% to -63%
#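 GST-E1A and His-tagged CtBP (125 nM each as 5X stock) were preincubated with pin-transferred compound for 2 h at 37 °C in the dark, then glutathione donor and nickel acceptor beads were added for 1 h before AlphaScreen reading.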
# BAZ2B inh: inhibitors of human BAZ2B bromodomain | Q9UIF8 | AlphaScreen BAZ2B-H3K14Ac peptide displacement | Potency, µM (titrated, usually from 114 µM), most hits filed as inhibitors | hit rate 4.4% among 360,000 | AID 504333; also: nearly all actives have a fitted effect of over 60% in size
#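 In this displacement format the biotinylated H3(5-23) peptide acetylated at Lys14 serves as ligand at 50 nM, with BAZ2B at 50 nM in PBS pH 7.4 containing 0.01% Tween-20. Donor and acceptor beads are 10 ug/mL final.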
# Six1-Eya2 blk: blocks human Six1 binding to Eya2. AlphaScreen GST-Six1/His-Eya2 binding, biochemical; active compounds read low. activity change, % (no concentration beside the values). hit rate 0.56% among 360,000; in the data active = activity change below about -65%; inconclusive = mostly about -30% to -63%
#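 Homogeneous AlphaScreen proximity assay pairing GST-Six1 with His-tagged Eya2 (added as 5X mix: 250 nM and 500 nM) in 50 mM Tris pH 8.0, 300 mM NaCl, 1 mM TCEP. Glutathione donor and nickel acceptor beads; 1 h, 37 °C, dark.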
# JMJD2A Tudor inh: blocks the human JMJD2A Tudor domain; AlphaScreen JMJD2A-Tudor / H3K4me3 peptide binding; Potency, µM (highest dose often 114 µM), hits mostly inhibitors; hit rate 4.4% among 390,000; AID 504339; also: nearly all actives have a fitted effect of over 50% in size
# Hits are given with their value; 0 = inactive; ? = inconclusive; - = no result given; [ ] = another dose, or the depositor's remark. Shown are actives, neighbours in structure and some others; about 10% of the full set was active somewhere. Unless noted, calls follow the shape of the dose curve; as a rule, active = well fitted inhibition curve with a large enough effect; inconclusive = small, poorly fitted or top-dose-only effect; inactive = no such curve, though single readings can be large or run the other way.
SMILES,G9a block,HP1b binding inh,CtBP-E1A inh,BAZ2B inh,Six1-Eya2 blk,JMJD2A Tudor inh
Cc1cc(NN)nc(NS(=O)(=O)c2ccccc2)n1,32µM,0,0,0,0,?
CCCCN(C)CCNC(=O)c1cc(-c2cccnc2)nc2ccc(S(=O)(=O)N3CCC(C)CC3)cc12,50µM,0,0,0,0,?
COc1ccccc1CNCc1cccc(Oc2ccccc2)c1,8.9µM,0,0,25µM,0,40µM
CN1CCN(CC(=O)N2CCn3c4c(c5cc(C6CCCCC6)ccc53)CCCC42)CC1 (stereo not drawn),?,?,0,35µM,0,40µM
C=CCn1c(SCCN2CCCCC2)nc2c1c(=O)[nH]c(=O)n2C,?,0,0,0,0,0
CCOC(=O)C1=NN(c2ccccc2)C(=O)/C1=C\c1ccc(N(C)C)cc1,?,5.62µM,0,10µM,0,8.91µM
COc1ccc(N2CCN(C(=O)CCCSc3nc4ccccc4[nH]3)CC2)cc1,44.7µM,0,0,0,0,0
CN(C(=O)COC(=O)COc1ccc2ccccc2c1)c1c(N)n(Cc2ccccc2)c(=O)[nH]c1=O,0[12.7 µM],0,0,0,0,0
O=C(NCC(c1ccc(F)cc1)N1CCOCC1)c1ccc(Br)o1 (stereo not drawn),50µM,0,0,?,0,0
Cc1cc2c(s1)c1cnn(Cc3ccc(F)cc3)c(=O)c1n2C,-,-,-,-,-,0
O=C(Nc1ccc(S(=O)(=O)Nc2ccccn2)cc1)c1cccc(Cl)c1,25µM,0,0,0,0,0
O=C(NN=C1CCCCCCCCCCC1)c1ccncc1,0,0,0,?,0,28µM
Cn1c(-c2csc(-c3cccc(C(F)(F)F)c3)n2)n[nH]c1=S,?,0,0,0,0,0
Cn1cc(S(=O)(=O)N2CCCCC2)cc1C(=O)N1CCN(c2ccccc2F)CC1,0,0,-,0,-,0
COc1cc(CNCc2cccc3ccccc23)cc(OC)c1,50µM,0,-,50µM,0,25µM
Cc1csc2nc(COC(=O)c3ccc(Cl)c([N+](=O)[O-])c3)cc(=O)n12,0,0,0,0,0,28.2µM
CCN(CC)CCOc1cccc(C(C)C)c1,?,?,0,?,0,6.31µM
COc1ccc(C2C(=O)N(C3CCCCC3)CC(=O)N2CCc2ccc(OC)c(OC)c2)cc1 (stereo not drawn),0,0,-,0,-,0
CC(=O)c1cc(-c2ccccc2)n(CCC(=O)NC2CCCC2)c1C,0,0,0,50.1µM,0,0
CCC(C)Nc1nc(N)c([N+](=O)[O-])c(N2CCCCCC2)n1 (stereo not drawn),0,0,0,50.1µM,0,?
CCC1=NN2C(=N)/C(=C\c3ccc(SCc4ccco4)o3)C(=O)N=C2S1,7.1µM,0,0,50µM,0,?
CCNC(=S)Nc1cc(C)ccn1,1µM,0,0,0,0,0
CCC(CO)(CO)N(CC(=O)Nc1ccc(OC)cc1)CC(=O)Nc1ccc(OC)cc1,?,0,0,0,0,0
CCOC(=O)c1cc(-c2ccccc2)n(CC(=O)NC2CCC(C)CC2)c1C (stereo not drawn),0,0,-,0,-,0
C=CCNc1c2c(nc3ncnn13)CC(C)CC2 (stereo not drawn),0,0,-,0,0,0
SMILES,G9a block,HP1b binding inh,CtBP-E1A inh,BAZ2B inh,Six1-Eya2 blk,JMJD2A Tudor inh
NNC(=O)CSc1cccc2cccnc12,0,0,0,0,0,0
Cc1cc(O)c(C(=O)Nc2cccc(Cl)c2)c(=O)n1C,50µM,0,-,0,0,0
Nc1ccc(-c2ccc3ccccc3n2)cc1,18.9µM,-,-,-,-,-
Cc1cc(Cl)ccc1NC(=O)CSc1nnc(-c2ccncc2)n1Cc1ccco1,?,0,0,0,0,0
COc1ccc(N2CCN(C(=O)c3cn(C)c(=O)c4c3c3ccccc3n4C)CC2)cc1,32µM,0,0,45µM,0,?
CN(C(=O)c1cc2c(=O)n3ccccc3nc2n1C)c1ccccc1,0,0,-,0,-,0
O=C(Nc1ccccc1)C1CCCN1S(=O)(=O)c1cccs1 (stereo not drawn),?,0,0,0,0,0
CCN1CCSc2ccc(C(=O)NCc3ccccc3C)cc21,71µM,0,0,?,0,?
CC1=CC(C)(C)n2c(O)c(N=N)c3cc(C)cc1c32,?,?,0,45µM,?,50µM
Cc1ccc(OCCOCCn2c(-c3ccc(Cl)cc3)nc3ccccc3c2=O)cc1,0,0,-,0,-,0
O=C(Nc1cccc(-c2nn3c(=O)cc(N4CCNCC4)nc3s2)c1)C1CCNCC1,-,-,-,-,-,0
O=C(c1cccc(N2C(=O)C3CC=CCC3C2=O)c1)N1CCCCCC1 (stereo not drawn),0,0,0,0,0,0
CC(C)C[C@@H](CN)NC(=O)c1nc[nH]c1C(=O)N[C@@H](Cc1ccccc1)C(=O)CNC[C@H](C)NC(=O)c1nc[nH]c1C(=O)N[C@@H](CC(=O)O)C(=O)O,-,0,0,-,0,?
COc1ccc(Cn2c(SCc3ccc(C(=O)NC4CCCCC4)cc3)nc3cccnc32)cc1,0,0,-,0,-,0
O=C(C=C1SCCS1)/C=C/c1ccco1,40µM,?,0,50µM,0,45µM
Oc1ccc(NC(=S)N=Nc2c(O)[nH]c3ccccc23)cc1,50µM,?,-72,0,-71,?
NC(=O)c1ccsc1NC(=O)COc1ccccc1,0,?,?,0,0,50µM
Cc1ccc(NC(=S)NC2CCCCC2)cc1S(=O)(=O)N(C)C,39.8µM,0,0,0,0,0
CC1CCN(CC2CCN(C(=O)NCc3ccccc3)CC2)CC1,0,?,-,0,-,0
COc1cc(/C=C(\NC(=O)c2ccccc2)C(=O)NC(C(=O)O)c2ccccc2)cc(OC)c1OC (stereo not drawn),40µM,0,0,0,0,0
COc1cccc(NS(=O)(=O)c2ccc3[nH]cc(C(=O)N(C)Cc4ccco4)c(=O)c3c2)c1,0,0,0,0,0,?
Cn1cc(C=C2C(=O)OC3(CCCCC3)OC2=O)c2ccccc21,-,0,0,0,0,0
Cc1ccnc(NC(c2cc(C)ccc2O)c2ccc3cccnc3c2O)c1 (stereo not drawn),10µM,0,-,22µM,-,28µM
CCCn1cc(S(=O)(=O)c2cc(C)ccc2C)c(=O)c2cc(F)c(N3CCOCC3)cc21,0,0,-,?,-,0
Cc1ccc(-c2n[nH]c(=S)c3ccccc23)cc1S(=O)(=O)NCC1CCCO1 (stereo not drawn),22µM,0,0,0,0,18µM
SMILES,G9a block,HP1b binding inh,CtBP-E1A inh,BAZ2B inh,Six1-Eya2 blk,JMJD2A Tudor inh
CCn1c(=O)n(CC)c2cc(N3CCCC3)c(NC(=O)c3ccc(F)cc3)cc21,45µM,0,0,?,0,0
CC(=O)N1CCN(S(=O)(=O)c2ccc(C)cc2)C1c1ccc(N(C)C)cc1 (stereo not drawn),0,0,0,0,0,?
CC(=O)Nc1ccc(-c2sc(Nc3cccc4ccccc34)n[n+]2-c2ccccc2)cc1,45µM,0,0,?,0,0
Cn1c(CNC(=O)CSc2n[nH]c(-c3ccccc3)n2)nc2ccccc21,0,0,-,0,-,0
O=C(CCC1N=C2c3ccccc3N=C(SCC(=O)Nc3ccccc3F)N2C1=O)NCc1ccccc1 (stereo not drawn),0,0,-,0,-,0
COc1ccc(C(=O)CC(=O)c2ccc(F)cc2)cc1,-,0,-,-,0,0

# Screening results from PubChem BioAssay.
